Screen size: about 5,500 compounds; about 2,000 (36%) were called active. Not shown: some 18% with an inconclusive outcome. Cut-off read from the data, not from the text of the source: active = normalized growth mostly below about 0.91 (no sharp cut-off); inconclusive = no clear call, values can overlap the other calls; inactive = mostly above about 0.92. The list shows a part of the results.
Experiment: chemical genetic growth profiling, strain panel (AID 1159580);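 note: tested at 20 µM; growth read once vehicle control cultures reached saturation at 30 °C; 1 = growth at the plate median or of vehicle wells; lower values mean less growth of the strain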
Conditions: growth OD

Measured: normalized growth

CCCc1nc(C(C)(C)O)c(C(=O)OCc2oc(=O)oc2C)n1Cc1ccc(-c2ccccc2-c2nn[nH]n2)cc1
inactive: S. cerevisiae deletion strains, locus YKL009W, strain mrt4, stronger effect = lower value 0.957 | S. cerevisiae deletion strains, locus YKL068W, stronger effect = lower value 0.988 | S. cerevisiae deletion strains, locus YKL085W, strain MDH1 (second series), stronger effect = lower value 0.98 | S. cerevisiae deletion strains, locus YKL085W, strain MDH1, stronger effect = lower value 0.98 | S. cerevisiae deletion strains, locus YKL160W, strain elf1, stronger effect = lower value 0.994 | S. cerevisiae deletion strains, locus YKL190W, strain CNB1, stronger effect = lower value 1.01 | S. cerevisiae deletion strains, locus YKR001C, strain vps1, stronger effect = lower value 0.985 | S. cerevisiae deletion strains, locus YKR026C, strain gcn3, stronger effect = lower value 0.976 | S. cerevisiae deletion strains, locus YKR091W, strain srl3, stronger effect = lower value 0.981 | S. cerevisiae deletion strains, locus YLL001W, strain dnm1, stronger effect = lower value 0.972 | S. cerevisiae deletion strains, locus YLL026W, stronger effect = lower value 0.958 | S. cerevisiae deletion strains, locus YLL041C, strain sdh2, stronger effect = lower value 0.972 | S. cerevisiae deletion strains, locus YLR027C, strain aat2, stronger effect = lower value 0.984 | S. cerevisiae deletion strains, locus YLR039C, strain RIC1, stronger effect = lower value 0.981 | S. cerevisiae deletion strains, locus YLR058C, strain SHM2, stronger effect = lower value 0.988 | S. cerevisiae deletion strains, locus YLR102C, strain apc9, stronger effect = lower value 0.989 | S. cerevisiae deletion strains, locus YLR113W, strain HOG1, stronger effect = lower value 0.987 | S. cerevisiae deletion strains, locus YLR221C, strain rsa3, stronger effect = lower value 1.02 | S. cerevisiae deletion strains, locus YLR258W, strain gsy2, stronger effect = lower value 0.977 | S. cerevisiae deletion strains, locus YLR262C, strain YPT6 (second series), stronger effect = lower value 0.962 | S. cerevisiae deletion strains, locus YLR262C, strain YPT6, stronger effect = lower value 0.987 | S. cerevisiae deletion strains, locus YLR268W, strain sec22, stronger effect = lower value 0.971 | S. cerevisiae deletion strains, locus YLR320W, strain mms22, stronger effect = lower value 1.01 | S. cerevisiae deletion strains, locus YLR330W, strain CHS5, stronger effect = lower value 0.995 | S. cerevisiae deletion strains, locus YLR342W, strain FKS1 (second series), stronger effect = lower value 0.977 | S. cerevisiae deletion strains, locus YLR342W, strain FKS1, stronger effect = lower value 0.978 | S. cerevisiae deletion strains, locus YLR357W, strain rsc2, stronger effect = lower value 0.985 | S. cerevisiae deletion strains, locus YLR370C, strain arc18, stronger effect = lower value 0.947 | S. cerevisiae deletion strains, locus YLR371W, strain rom2, stronger effect = lower value 0.985 | S. cerevisiae deletion strains, locus YLR384C, strain iki3, stronger effect = lower value 0.977 | S. cerevisiae deletion strains, locus YLR418C, strain cdc73, stronger effect = lower value 0.952 | S. cerevisiae deletion strains, locus YML016C, strain PPZ1, stronger effect = lower value 0.993 | S. cerevisiae deletion strains, locus YML032C, strain rad52, stronger effect = lower value 0.993 | S. cerevisiae deletion strains, locus YML120C, strain ndi1, stronger effect = lower value 0.97 | S. cerevisiae deletion strains, locus YML124C, strain tub3, stronger effect = lower value 0.984 | S. cerevisiae deletion strains, locus YMR058W, strain fet3, stronger effect = lower value 0.965 | S. cerevisiae deletion strains, locus YMR078C, strain ctf18, stronger effect = lower value 0.99 | S. cerevisiae deletion strains, locus YMR125W, strain sto1, stronger effect = lower value 0.932 | S. cerevisiae deletion strains, locus YMR129W, stronger effect = lower value 0.97 | S. cerevisiae deletion strains, locus YMR205C, strain PFK2, stronger effect = lower value 0.976 | S. cerevisiae deletion strains, locus YMR223W, strain ubp8, stronger effect = lower value 0.995 | S. cerevisiae deletion strains, locus YMR231W, strain pep5, stronger effect = lower value 0.967 | S. cerevisiae deletion strains, locus YMR263W, strain SAP30, stronger effect = lower value 1.02 | S. cerevisiae deletion strains, locus YMR307W, strain GAS1, stronger effect = lower value 0.894 | S. cerevisiae deletion strains, locus YNL067W, strain RPL9B, stronger effect = lower value 1.03 | S. cerevisiae deletion strains, locus YNL071W, strain lat1, stronger effect = lower value 0.977 | S. cerevisiae deletion strains, locus YNL128W, strain TEP1, stronger effect = lower value 1.02 | S. cerevisiae deletion strains, locus YNL153C, strain GIM3, stronger effect = lower value 0.996 | S. cerevisiae deletion strains, locus YNL183C, strain NPR1, stronger effect = lower value 0.963 | S. cerevisiae deletion strains, locus YNL209W, strain ssb2, stronger effect = lower value 0.971 | S. cerevisiae deletion strains, locus YNL233W, strain BNI4, stronger effect = lower value 0.992 | S. cerevisiae deletion strains, locus YNL248C, strain rpa49, stronger effect = lower value 0.969 | S. cerevisiae deletion strains, locus YNL250W, strain rad50, stronger effect = lower value 0.992 | S. cerevisiae deletion strains, locus YNL271C, strain bni1, stronger effect = lower value 0.992 | S. cerevisiae deletion strains, locus YNL298W, strain CLA4, stronger effect = lower value 0.975 | S. cerevisiae deletion strains, locus YNL307C, strain MCK1, stronger effect = lower value 0.992 | S. cerevisiae deletion strains, locus YNL322C, strain KRE1 (second series), stronger effect = lower value 0.972 | S. cerevisiae deletion strains, locus YNL322C, strain KRE1, stronger effect = lower value 0.997 | S. cerevisiae deletion strains, locus YNR049C, strain mso1, stronger effect = lower value 0.968 | S. cerevisiae deletion strains, locus YNR052C, strain pop2, stronger effect = lower value 0.99 | S. cerevisiae deletion strains, locus YOL006C, strain TOP1, stronger effect = lower value 0.998 | S. cerevisiae deletion strains, locus YOL012C, strain htz1 1.03 | S. cerevisiae deletion strains, locus YOL147C, strain pex11, stronger effect = lower value 0.998 | S. cerevisiae deletion strains, locus YOR001W, strain rrp6, stronger effect = lower value 0.943 | S. cerevisiae deletion strains, locus YOR061W, strain CKA2, stronger effect = lower value 0.989 | S. cerevisiae deletion strains, locus YOR069W, strain VPS5, stronger effect = lower value 0.994 | S. cerevisiae deletion strains, locus YOR070C, strain gyp1, stronger effect = lower value 0.992 | S. cerevisiae deletion strains, locus YOR080W, strain dia2, stronger effect = lower value 0.964 | S. cerevisiae deletion strains, locus YOR083W, strain WHI5, stronger effect = lower value 0.993 | S. cerevisiae deletion strains, locus YOR106W, strain vam3, stronger effect = lower value 0.969 | S. cerevisiae deletion strains, locus YOR136W, strain idh2, stronger effect = lower value 0.986 | S. cerevisiae deletion strains, locus YOR144C, strain elg1, stronger effect = lower value 0.985 | S. cerevisiae deletion strains, locus YOR184W, strain ser1, stronger effect = lower value 0.995 | S. cerevisiae deletion strains, locus YOR231W, strain MKK1, stronger effect = lower value 0.958 | S. cerevisiae deletion strains, locus YOR265W, strain rbl2, stronger effect = lower value 0.979 | S. cerevisiae deletion strains, locus YOR270C, strain vph1, stronger effect = lower value 1.01 | S. cerevisiae deletion strains, locus YOR290C, strain snf2, stronger effect = lower value 0.983 | S. cerevisiae deletion strains, locus YOR316C, strain cot1, stronger effect = lower value 0.989 | S. cerevisiae deletion strains, locus YPL051W, strain arl3, stronger effect = lower value 0.988 | S. cerevisiae deletion strains, locus YPL055C, strain LGE1, stronger effect = lower value 0.993 | S. cerevisiae deletion strains, locus YPL078C, strain atp4, stronger effect = lower value 0.961 | S. cerevisiae deletion strains, locus YPL106C, strain sse1, stronger effect = lower value 0.894 | S. cerevisiae deletion strains, locus YPL240C, strain hsp82, stronger effect = lower value 0.974 | S. cerevisiae deletion strains, locus YPL241C, strain CIN2, stronger effect = lower value 0.999 | S. cerevisiae deletion strains, locus YPL256C, strain CLN2, stronger effect = lower value 0.95 | S. cerevisiae deletion strains, locus YPR119W, strain clb2, stronger effect = lower value 0.992 | S. cerevisiae deletion strains, locus YPR141C, strain kar3, stronger effect = lower value 0.99 | S. cerevisiae deletion strains, locus YPR163C, strain tif3, stronger effect = lower value 0.981 | S. cerevisiae deletion strains, locus YPR167C, strain met16, stronger effect = lower value 0.982 | S. cerevisiae deletion strains, strain wtn01, stronger effect = lower value 0.981 | S. cerevisiae strains, strain wild type, stronger effect = lower value 1.02

— PubChem BioAssay AID1159580 (chemical genetic matrix, 2015)
